Bioassay records from PubChem BioAssay.
Shown are actives, neighbours in structure and some others; about 19% of the full set was active somewhere.
IL-1B inflam inh: inflammasome signaling inhibition, IL-1 beta readout. THP-1 LPS/ATP IL-1B secretion, AlphaLISA, 16 h; active compounds read low. AID 743279. activity change, % at 57.5 µM. actives 4.7% (n = 360,000); in the data active means activity change below about -50%; inconclusive means mostly about -30% to -49%
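Secreted IL-1B measured by AlphaLISA bead assay after 16 h compound exposure of THP-1 cells; compounds (final up to 57.5 uM) added 1 h before LPS (250 ng/mL) and ATP (1.25 mM) stimulation; lower signal means less secretion.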
TDP1 cell CPT: growth inhibition of DT40 Tdp1-/-;hTDP1 cells with camptothecin (screen for TDP1 inhibitors); chicken DT40 Tdp1-/-;hTDP1 cells + 20 nM CPT, ATP luminescence, 48 h; actives 12% (n = 420,000); Potency, µM (series often up to 46.2 µM), without a hit: at the top dose activity change, negative = growth inhibition, actives largely listed as inhibitors; further: potency means the concentration at half of the fitted maximal effect; nearly all actives have a fitted effect of over 55% in size
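Chicken DT40 Tdp1-/- cells stably complemented with human TDP1 were seeded at 400 cells/well in medium containing 20 nM camptothecin, exposed to pin-transferred compounds, and grown at 37 °C for at least 48 hr. Viability was read as ATP luminescence.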
HT1080 IDH1KD tx: HT-1080 IDH1 knockdown cell toxicity (counter line); HT-1080 IDH1 knockdown viability, ATP luminescence, 48 h; Potency, µM (series often up to 46.1 µM), inactives show top-dose activity, negative = toxicity, hits mostly cytotoxic; AID 686971; actives 2% (n = 360,000);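 further: potency means the concentration at half of the fitted maximal effect; 0% = DMSO wells and -100% = cell-free medium wells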
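Assay cells: HT-1080 with IDH1 knockdown, 750 per well, RPMI/5% FBS. Exposure: 48 h at 37 °C following 2 h pre-incubation. Read: CellTiter-Glo luminescence; fitted concentration-response, curve class assigned.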
HT1080NT lethal: kills 2HG-producing HT-1080-NT fibrosarcoma cells. actives 1.6% (n = 360,000). HT-1080-NT fibrosarcoma viability, CellTiter-Glo ATP luminescence, 48 h. Potency, µM (highest dose often 46.1 µM), for the others: top-dose activity, negative = less viability, actives largely listed as cytotoxic;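 further: NT is the 2HG producing partner of a matched IDH1 knockdown line; potency means the concentration at half of the fitted maximal effect; 0% = DMSO-treated cells and -100% = media-only wells without cells; nearly all actives have a fitted effect of over 55% in size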
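A 48-hour cytotoxicity screen used HT-1080-NT cells plated 2 hours before compound delivery. ATP-based CellTiter-Glo luminescence measured viability, normalized to DMSO and no-cell controls.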
TDP1 cell noCPT: qHTS for Inhibitors of human tyrosyl-DNA phosphodiesterase 1 (TDP1): qHTS in cells in absence of CPT | DT40 Tdp1-/- hTDP1 cells, no CPT, ATP luminescence, 48 h | Potency, µM (titrated, usually from 46.2 µM), for the others: at the top dose activity change, negative = growth inhibition, most hits filed as inhibitors | actives 15% (n = 420,000) | AID 686978, 2013; further: potency means the concentration at half of the fitted maximal effect; nearly all actives have a fitted effect of over 55% in size
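Chicken DT40 Tdp1-/- cells complemented with human TDP1, screened without camptothecin (DMSO vehicle only), 400 cells/well. Compounds pin-transferred, cells incubated at 37 °C for at least 48 hr. Growth read as ATP-dependent luminescence (CellTiter-Glo, 30 min at RT).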
uPA surface inh: cell surface uPA generation inhibition; cell surface uPA generation assay, qHTS; Potency, µM (titrated, usually from 38.3 µM), without a hit: at the highest dose activity change, negative = inhibition, hits mostly inhibitors; actives 0.31% (n = 330,000); AID 540303; active means well fitted inhibition curve with a large enough effect; inconclusive means small, poorly fitted or top-dose-only effect; inactive means no such curve, though single readings can be large or run the other way; tested in mouse RAW 264.7 cells; further: potency means the concentration at half of the fitted maximal effect; nearly all actives have a fitted effect of over 55% in size
Numbers without * were called inactive; i = inactive; ? = inconclusive; · = no result given; [ ] = remark or other dose. Unless noted, the call rests on the fitted dose curve; in most records, active means well fitted curve in the direction sought with a large enough effect; inconclusive means small, poorly fitted or top-dose-only effect, or another doubt; inactive means no such curve, though single readings can be large; an effect the other way counts as inactive or inconclusive. Unless noted, on the % scale 0 is the no-effect control and ±100 the full control effect.

SMILES | IL-1B inflam inh | TDP1 cell CPT | HT1080 IDH1KD tx | HT1080NT lethal | TDP1 cell noCPT | uPA surface inh
O=C(N/N=C/c1ccc(Cl)c([N+](=O)[O-])c1)C1CC1 | -50* | -24% | 1% | 11% | -2% | -19%
Cc1nn(-c2ccccc2)c(OC(=O)c2cccc(Br)c2)c1S(=O)(=O)c1ccccc1 | · | 0% | · | · | 2% | ·
CCN(CC)S(=O)(=O)c1cccc(NC(=O)c2ccc(SC)cc2OC)c1 | · | 26µM* | -18% | -7% | 7.3µM* | -5%
CC(=O)Nc1cccc(-c2cc(NC=O)c3ncc(-c4ccc(C(C)=O)cc4)n3c2)c1 | -19 | ? | -6% | 23µM* | 16µM* | ·
Brc1cccc(-c2nn(-c3ccccc3)c3c2cnc2cc4c(cc23)OCO4)c1 | · | -1% | · | · | -4% | ·
CCOC(=O)c1c(NC(=O)CN(C)C2CCN(C)CC2)sc(C(=O)Nc2ccccc2)c1C | ? | ? | ? | ? | ? | -15%
O=C1CSC(c2ccc([N+](=O)[O-])cc2)N1c1ccc(O)cc1 (stereo not drawn) | -1 | -8% | -13% | -12% | -18% | 5%
CC(C)c1ccc(/C=C(\NC(=O)c2ccccc2)C(=O)NCCCN2CCOCC2)cc1 | · | 9% | -11% | -15% | -14% | 0%
C#CCOCCOCCOCCNc1nc(N2CCN(C(=O)CCCCCCCCCCNC(=O)[C@H](CCCCN)n3cc(CCO)nn3)CC2)nc(N2CCN(C(=O)CCCCCCCCCCNC(=O)[C@@H]([C@H](C)O)n3cc(C)nn3)CC2)n1 | -71* | ? | -29% | -15% | ? | -4%
CS(=O)(=O)c1nc(S(=O)(=O)c2ccc(Cl)cc2)c(N2CCOCC2)s1 | -76* | ? | 4% | 5% | ? | -26%
CCCCn1c(-c2cccs2)nc2nc3ccccc3nc21 | 5 | ? | 11% | 0% | 23µM* | 1%
COc1ccc(OC)c(S(=O)(=O)N/N=C\c2cn(CC(N)=O)c3ccccc23)c1 | i | 13µM* | ? | -22% | ? | 1%
CCCCN(CC)CCNC(=O)c1cc2c(=O)n(CC)c3ccccc3c2s1 | ? | 16µM* | 3% | -8% | 21µM* | -4%
Cc1cc(C)cc(Nc2cc(C(=O)NCCCN(Cc3ccccc3)C(C)C)c3ccccc3n2)c1 | · | 3.3µM* | · | · | 3.3µM* | ·
CCOC(=O)[C@@]12C[C@@H]1/C(=N/O)c1ccccc1O2 | · | 2% | · | · | -14% | ·
Cc1ccc(C)c(NC(=S)NNc2ccc(F)cc2F)c1 | -100* | ? | 26µM* | 26µM* | ? | -9%
O=Nc1nc2ncccn2c1-c1ccccc1 | -84* | 0.092µM* | 12µM* | -1% | 0.52µM* | -11%
O=C(NCc1ccccc1)c1cc(=O)[nH]c2ccccc12 | -20 | -4% | -5% | 1% | 2% | 3%
CC(=O)NCCc1nc2ccccc2n1Cc1cc(C)ccc1C | 57 | ? | 3% | -23% | ? | 1%
Cc1ccc(Cl)cc1N1CCN(S(C)(=O)=O)CC1 | -21 | -18% | 2% | -3% | -16% | -3%
Cc1ccc2nc(-c3ccc4c(c3)OCCO4)cn2c1 | 54 | 1.3µM* | 2.3µM* | 3.7µM* | 1.6µM* | -15%
OCCCNc1ncnc2c1[nH]c1ccccc12 | 39 | -10% | -3% | -2% | -16% | 1%
CCC(=O)Nc1ccc(SC#N)cc1C | -101* | 6.5µM* | 7.9µM* | ? | 5µM* | ?
OC[C@@H]1CN(Cc2ccc(F)cc2)C[C@H](n2cnc3c(N4CCCC4)ncnc32)O1 | -91* | ? | 22% | ? | ? | ·
COc1ccccc1C(=O)NCC(=O)OCC(=O)Nc1ccc2[nH]c(=O)[nH]c2c1 | 11 | -9% | 14% | 16% | 0% | 1%
SMILES | IL-1B inflam inh | TDP1 cell CPT | HT1080 IDH1KD tx | HT1080NT lethal | TDP1 cell noCPT | uPA surface inh
CCN(C(=O)c1ccc(Cl)c(S(=O)(=O)Nc2c(C)n(C)n(-c3ccccc3)c2=O)c1)c1ccccc1 | 16 | -14% | 7% | 1% | 2% | -9%
COc1cccc(CN2C(=O)CCC2(C)C(=O)NCCc2ccc(OC)c(OC)c2)c1 (stereo not drawn) | 24 | -2% | 12% | 14% | 3% | 0%
O=C(Nc1ccncc1)c1cccc(S(=O)(=O)N2CCOCC2)c1 | 40 | -7% | -9% | -5% | ? | 1%
CCN1C(=O)/C(=C/C=C2/CCCN2C)OC1=S | 2 | ? | 8% | 7% | 5.2µM* | 1%
COC(=O)N/N=C(\C)c1ccc(C)c([N+](=O)[O-])c1 | -4 | -12% | 15% | 20% | ? | 2%
COc1ccc(NC(=O)Nc2cc(C)ccc2F)cc1OC | -51* | -2% | ? | ? | -13% | 3%
CCN(C(=O)COC(=O)/C=C/c1nc2ccccc2s1)c1c(N)n(Cc2ccccc2)c(=O)[nH]c1=O | -60* | -22% | 0% | -9% | 0% | -1%
COc1ccc(C(CNC(=O)c2cccc(S(=O)(=O)Nc3ccccc3OC)c2)N2CCCCC2)cc1 (stereo not drawn) | -13 | 18µM* | -8% | -16% | ? | -26%
Cn1cc(S(=O)(=O)N2CCCCCC2)cc1C(=O)N1CCN(c2cccc(C(F)(F)F)c2)CC1 | · | 16µM* | · | · | 23µM* | ·
Cc1cc(=O)oc2cc(OCC(=O)Nc3nccs3)ccc12 | -6 | 2% | 11% | 17% | -28% | -16%
